Test results reported in PubChem BioAssay AID1159580 (chemical genetic matrix, 2015).
Screen size: about 5,500 compounds; about 2,000 (36%) were called active. Another 18% or so got no clear call; they are omitted. No stated cut-off is given here; in the data, active means normalized growth mostly below about 0.91 (no sharp cut-off); inconclusive means no clear call, values can overlap the other calls; inactive means mostly above about 0.92. The list shows a part of the results.

Assay: chemical genetic growth profiling, strain panel (AID 1159580);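 further: tested at 20 µM; growth read once vehicle control cultures reached saturation at 30 °C; 1 = growth at the plate median or of vehicle wells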
Settings: S. cerevisiae deletion strains, growth OD

Measured: normalized growth

CN(C(=O)CCCOc1ccc2[nH]c(=O)ccc2c1)C1CCCCC1
inactive: locus YAL013W, strain DEP1, stronger effect = lower value 1.01 | locus YAL040C, strain CLN3, stronger effect = lower value 0.998 | locus YCL061C, strain MRC1 (second series), stronger effect = lower value 0.998 | locus YDR150W, strain NUM1, stronger effect = lower value 0.99 | locus YDR363W, strain ESC2, stronger effect = lower value 1 | locus YER002W, strain NOP16, stronger effect = lower value 0.989 | locus YMR263W, strain SAP30, stronger effect = lower value 0.989 | locus YMR307W, strain GAS1, stronger effect = lower value 1.01 | locus YNL175C, strain NOP13, stronger effect = lower value 1.01 | locus YNL197C, strain WHI3, stronger effect = lower value 1.02 | locus YNL224C, strain SQS1, stronger effect = lower value 0.989 | locus YOR083W, strain WHI5 (second series), stronger effect = lower value 0.993 | locus YPL055C, strain LGE1, stronger effect = lower value 1 | locus YPL241C, strain CIN2, stronger effect = lower value 0.999
